From PubChem BioAssay
HT1080 IDH1KD tx – kills HT-1080 cells with IDH1 knockdown; HT-1080 IDH1 knockdown viability, ATP luminescence, 48 h; Potency, µM (doses to about 46.1 µM), usual class: cytotoxic; actives 2% (n = 360,000)
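Using the IDH1-knockdown HT-1080 line run in the same batch and compound series as the NT line, viability after 48 h at 37 °C was determined by CellTiter-Glo luminescence and expressed as % activity.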
TDP1 cell noCPT – qHTS for Inhibitors of human tyrosyl-DNA phosphodiesterase 1 (TDP1): qHTS in cells in absence of CPT; Potency, µM (highest dose often 46.2 µM), usual class: inhibitors; AID 686978, 2013; DT40 Tdp1-/- hTDP1 cells, no CPT, ATP luminescence, 48 h; actives 15% (n = 420,000); further: nearly all actives have a fitted effect of over 55% in size
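Cells were dispensed at 400 per well, compounds added by pin tool, plates incubated ≥48 hr at 37 °C, then CellTiter-Glo added for 30 min at room temperature before luminescence reading. Line: DT40 Tdp1-/- complemented with hTDP1; camptothecin omitted.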
IL1B secr inh – inhibitors of inflammasome signaling (IL-1 beta secretion) | THP-1 LPS/ATP IL-1B secretion, AlphaLISA, 16 h; active compounds read low | activity change, % at 57.5 µM | actives 4.7% (n = 360,000); in the data active means activity change below about -50%; inconclusive means mostly about -30% to -49%
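Secreted IL-1B measured by AlphaLISA bead assay after 16 h compound exposure of THP-1 cells; compounds (final up to 57.5 uM) added 1 h before LPS (250 ng/mL) and ATP (1.25 mM) stimulation; lower signal means less secretion.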
HT1080-NT tox – kills 2HG-producing HT-1080-NT fibrosarcoma cells; Potency, µM (doses to about 46.1 µM), hits mostly cytotoxic; actives 1.6% (n = 360,000); HT-1080-NT fibrosarcoma viability, CellTiter-Glo ATP luminescence, 48 h;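 further: NT is the 2HG producing partner of a matched IDH1 knockdown line; nearly all actives have a fitted effect of over 55% in size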
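Fibrosarcoma NT cells, 750 per well in 5% FBS RPMI, were exposed to compound for 48 hours. Viability: CellTiter-Glo luminescence.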
DT40 TDP1 CPT – DT40-hTDP1 cell growth loss with CPT; chicken DT40 Tdp1-/-;hTDP1 cells + 20 nM CPT, ATP luminescence, 48 h; actives 12% (n = 420,000); Potency, µM (doses to about 46.2 µM), most hits filed as inhibitors; further: nearly all actives have a fitted effect of over 55% in size
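Chicken DT40 Tdp1-/- cells complemented with human TDP1, 400 cells/well, exposed to compounds plus 20 nM camptothecin for at least 48 h at 37 C; viability read as ATP content by CellTiter-Glo luminescence.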
Hits are given with their value; - = inactive; ? = inconclusive; . = no result shown; ! = repeats disagree; [ ] = another dose, or the depositor's remark. This is a sample that favours compounds with a hit; in the whole collection about 19% have one here. Unless noted, the call rests on the fitted dose curve; in most records, active means well fitted curve in the direction sought with a large enough effect; inconclusive means small, poorly fitted or top-dose-only effect, or another doubt; inactive means no such curve, though single readings can be large; an effect the other way counts as inactive or inconclusive.

SMILES | HT1080 IDH1KD tx | TDP1 cell noCPT | IL1B secr inh | HT1080-NT tox | DT40 TDP1 CPT
COc1ccc(C(=O)N2CCN(c3ccc(N4CCOCC4)nn3)CC2)cc1OC | - | - | - | - | -
COc1ccc(C(O)c2nc(-c3ccoc3)cs2)cc1 (centres undefined) | - | ? | - | - | -
CC1CCN(S(=O)(=O)c2ccc3c(ccn3CCC(=O)N3CCCCC3)c2)CC1 | - | 6.5µM | - | - | ?
COc1cccc(CC(=O)NN2C(=O)NC3(CCCCC3)C2=O)c1 | - | - | - | - | -
O=C(CCN1CCCC1)c1cccs1 | - | 1.5µM | - | - | 0.73µM
O=C(CN1CCOCC1)NNc1nc(-c2ccccc2)c2cc(Br)ccc2n1 | - | ? | ? | - | ?
CCCC/C(O)=C1\C(=O)CC(C)(C)CC1=Nc1ccc(OC)cc1 | - | ? | ? | - | ?
Cc1ccc(S(=O)(=O)NC(=O)Nc2ccc(C)cn2)cc1 | - | - | - | - | -
Cc1ccc(NC=C(S(=O)(=O)c2ccccc2)S(=O)(=O)c2ccccc2)cc1 | - | ? | - | - | -
Cc1cnc(C)c(-c2ccc3c(c2)CC(CNC(=O)Cc2c(C)[nH]c4ccccc24)O3)n1 (centres undefined) | . | 0.92µM | . | . | 0.517µM
COc1cc2oc(=O)cc(CN3CCN(c4ccccc4OC)CC3)c2cc1Cl | - | ? | - | - | -
CC(C)c1ccc(NC(=O)C2CCCN(S(=O)(=O)c3ccc4c(c3)C(C)(C)C(=O)N4C)C2)cc1 (centres undefined) | - | ? | - | - | ?
CCCCNC(=O)Nc1nc2ccccc2s1 | - | ? | -78 | - | ?
CCCOc1ccc(NC(=O)CC2C(=O)N(CC)C(=S)N2CCCN2CCN(Cc3ccccc3)CC2)cc1 (centres undefined) | 16.4µM | 14.6µM | -99.9 | 16.4µM | 14.6µM
CC1CCN(CC(=O)NC2CCCCC2)CC1 | - | - | - | - | -
Clc1nnc(N/N=C/c2ccccc2)c2ccccc12 | ? | ? | - | ? | ?
COc1cc(CNc2nc(C)c(-c3ccn(CC4CCCN(C)C4)n3)s2)ccc1F (centres undefined) | . | 23µM | . | . | -[9.04 µM]
COc1ccc(/C=N/NC(=O)c2cccc(C(=O)N/N=C/c3ccc(OC)c(OC)c3)n2)cc1OC | - | - | - | - | -
O=C(Nc1ccc(F)cc1F)C1CCN(c2ncnc3c2sc2cccc(F)c23)CC1 | - | 16µM | - | - | 6.5µM
CN1C(=O)N(CC(=O)c2ccc3c(c2)OCO3)C(=O)C12CCCCC2 | - | - | - | - | -
COc1cc(C(=O)N2CCCCC2c2cc(C(=O)NC(C)C)no2)cc(OC)c1C (centres undefined) | - | ? | - | ? | ?
Cc1ccccc1-c1nc(CN(Cc2c(C)nn(C)c2C)C2CC2)c(C)o1 | - | 23µM | -76 | - | ?
O=C(Cn1ncc(Cl)c(Cl)c1=O)N1CCN(Cc2ccccc2)CC1 | ? | 3.3µM | - | ? | 3.3µM
CC1=NN(c2ccc(F)cc2)C(=O)C1C(c1cccc(O)c1)c1c(C)[nH]n(-c2ccc(F)cc2)c1=O (centres undefined) | - | ? | - | ? | ?
O=C(Nc1ccccc1)c1ccc(-c2ccc([N+](=O)[O-])cc2)o1 | - | ? | -64.1 | - | -
SMILES | HT1080 IDH1KD tx | TDP1 cell noCPT | IL1B secr inh | HT1080-NT tox | DT40 TDP1 CPT
O=C(Cc1ccc([N+](=O)[O-])cc1)NCc1ccccn1 | - | 2.9µM | - | - | 4.6µM
O=C(COC(=O)/C=C/c1ccc([N+](=O)[O-])cc1)NC(c1ccccc1)c1ccccc1 | - | ? | - | - | -
CCCn1cc(S(=O)(=O)c2ccccc2)c(=O)c2cc(F)c(N3CCCCCC3)cc21 | . | 18µM | . | . | 26µM
O=C(Nc1ccncc1)C1CCN(S(=O)(=O)c2c(Cl)cccc2Cl)CC1 | - | 18µM | - | - | ?
CCCNC(=O)NC(=O)COC(=O)c1ccc(S(=O)(=O)N(C)c2ccccc2OC)cc1 | - | 21µM | - | - | 29µM
Cc1nn(-c2ccccc2)c(C)c1/C=N/NC(=O)c1cc(-c2cccc3ccccc23)n[nH]1 | ? | 16µM | - | ? | ?
COc1ccccc1NS(=O)(=O)c1cc(NC(=O)c2ccncc2)ccc1N1CCOCC1 | - | 12µM | - | - | 12µM
COc1cc(S(=O)(=O)N2CCN(Cc3ccc4c(c3)OCO4)CC2)c(C)cc1C | - | ? | - | - | 15µM
c1ccc(-c2noc(CC3CCCCC3)n2)nc1 | - | ? | - | - | -
CC(=O)OCC(=O)C1(O)CCC2C3CCC4=CC(=O)CCC4(C)C3(Cl)C(O)CC21C (centres undefined) | - | ? | - | - | ?
CCc1ccc2c(COC(=O)C3CC(=O)N(CCc4ccccc4)C3)cc(=O)oc2c1 (centres undefined) | - | - | - | - | -
CCOc1ccccc1NC(=O)/C(C#N)=C/c1c(C)nn(-c2ccc(F)cc2)c1Cl | - | - | - | - | 13µM
COc1cccc(/C(O)=C2/C(=O)C(=O)N(c3cc(C)on3)C2c2cccs2)c1 (centres undefined) | ? | 3.7µM | - | ? | ?
CN(C)Cc1c(C(=O)N/N=C/c2cccc(OCc3ccc(F)cc3)c2)nnn1-c1nonc1N | - | - | - | - | -
N#C/C(=C\c1ccc(O)c(O)c1)C(=O)N1CCCC1 | - | 13µM | - | ? | ?
O=C(NCCN1CCC(n2c(=O)[nH]c3ccccc32)CC1)C(c1ccccc1)c1ccccc1 | ? | 16.4µM | -79.7 | ? | 16.4µM
CCCc1nnc(SCC(=O)N2CCCC2)n1Cc1ccco1 | - | - | - | - | -
COc1ccc2oc(=O)c(-c3nnc(NCc4ccco4)s3)cc2c1 | ? | 3.66µM | - | - | 5.8µM
O=C(COc1ccccc1)Nc1cc(C(F)(F)F)ccc1N1CCCC1 | - | ? | - | - | ?
COc1ccc(S(=O)(=O)N2CCC3CC2c2c(-c4ccc(C(F)(F)F)cc4)cccc23)cc1 (centres undefined) | - | 5.2µM | - | - | 4.6µM
O=C(O)C=Cc1ccc(Cn2ccnc2)cc1 | . | - | . | . | -
Cc1ccc2[nH]c3c(c2c1)CN(C(=O)CN1CCN(Cc2ccc4c(c2)OCO4)CC1)CC3 | ? | ? | - | 20.6µM | ?
CNC(=O)COc1ncnc2scc(-c3ccc(F)cc3)c12 | - | - | - | - | -
O=C(NC(=S)NCc1nc2ccccc2[nH]1)c1ccccc1F | - | 16µM | - | - | 23µM
CC(C)C[C@@H](CO)N(Cc1ccccc1)S(=O)(=O)N(Cc1ccccc1)[C@H](CO)CC(C)C | ? | 13µM | -79 | ? | 13µM
O=C(CCc1ccc(S(=O)(=O)NCc2ccccc2)cc1)NCc1cccnc1 | - | - | - | - | ?
Cc1ccc(N(NC(=O)C(O)(c2ccccc2)c2ccccc2)C(=O)CCl)cc1 | 5.8µM | 5.2µM | -98 | 5.2µM | 4.1µM
COc1cc(C(O)c2nc(-c3cncnc3)cs2)ccc1F (centres undefined) | - | - | - | - | -
Cc1ccc(-n2c([O-])nc(-[n+]3ccccc3)c2C=O)cc1 | - | - | - | - | -
